According to PubChem BioAssay (Tox21):
Activity calls are given as the source filed them. Calls come from the whole dose curve; as a rule, active = well fitted cell-killing curve with a large enough effect in the repeat runs; inconclusive = weak or mixed curves, or effect the other way; inactive = flat fitted curve, though single readings scatter. Where a SMILES comes first, the peptide text is derived from it. [ ]: non-standard residue; d: D form. pGlu = O=C1CC[C@@H](C(=O)O)N1

Experiment: qHTS assay to identify small molecule HDAC inhibitors - cell viability counter screen (AID 1259365); note: nearly all actives have a fitted effect of over 50% in size
Conditions: HCT-116 viability, CellTiter-Glo ATP luminescence, 2 h; series mostly up to 92.4 µM; activity change, negative = cytotoxicity: at the top concentration
Excerpt: U.S. Tox21 Program National Center for Advancing Translational Sciences [NCATS] NIH Chemical Genomics Center [NCGC] U.S. Environmental Protection Agency [EPA] National Institutes of Environmental Health Sciences [NIEHS] National Toxicology Program [NTP] U.S. Food and Drug Administration [FDA] Tox21 Assay Overview: Histone deacetylases (HDACs) are a group of epigenetic enzymes that regulate gene expression by histone deacetylation. HDACs are capable of introducing epigenetic modifications and such aberrations contribute to the onset and progression of several human diseases, thus making HDACs a popular therapeutic target. For identifying endogenous class I/II HDAC inhibitors a homogenous, luminogenic HDAC I/II cell based assay was used to measure the relative activity of class I and II HDACs from cells. Wild type HCT-116 cells were used to screen Tox21 compound libraries for identifying class I/II HDAC inhibitors.
Tox21 Assay Protocol Summary: HCT-116 cells were dispensed at 1,500 per well in 5uL of culture medium into white solid bottom 1536-well plates (Greiner Bio-One, Monroe, NC) using a Multidrop Combi (Thermo Scientific, Waltham, MA) dispenser. The assay plates were incubated at 37 C and 5% CO2 for an overnight, and then 23nL of compounds dissolved in DMSO and positive control were transferred using a Pintool station (Wako, San Diego, CA). The assay plates were incubated at 37C and 5% CO2 for 2hr. After compound treatment, 4uL of CellTiter-Glo reagent (Promega Corporation, Madison, WI) was added to each well of the assay plates using Flying Reagent Dispenser (FRD, Aurora Discovery, San Diego, CA) and incubated the assay plates at room temperature for 30min. The luminescence signal was quantified using a ViewLux plate reader (Perkin Elmer, Shelton, CT).
% is set by controls: 0 for no effect and ±100 for the full control effect.

SMILES | activity change, negative = cytotoxicity
[K+] | 0.658% (inactive)
CC(C)C1CCC(O)CC1 (stereo not given) | 5.08% (inactive)
COc1cc(C(=O)NCc2ccc(OCCN(C)C)cc2)cc(OC)c1OC | -1.2% [at 42.5 µM] (inactive)
O=[N+]([O-])c1cncn1CCN1CCOCC1 | -1.11% [at 42.5 µM] (inactive)
O=C(c1ccccc1O)c1ccccc1O | 1.9% (inactive)
Cc1ccc(C(=O)Nc2ccc(S(=O)(=O)O)c3cc(S(=O)(=O)O)cc(S(=O)(=O)O)c23)cc1NC(=O)c1cccc(NC(=O)Nc2cccc(C(=O)Nc3cc(C(=O)Nc4ccc(S(=O)(=O)O)c5cc(S(=O)(=O)O)cc(S(=O)(=O)O)c45)ccc3C)c2)c1 | 1.41% [at 42.5 µM] (inactive)
CCCO[Si](OCCC)(OCCC)OCCC | -4.97% (inactive)
Nc1ccn([C@@H]2O[C@H](CO)[C@@H](O)C2O)c(=O)n1 (stereo not given in full) | 10.1% (inactive)
CCCCCCCCCCCCCCC(=O)O | -0.27% (inactive)
O=C(O)CCCC[P+](c1ccccc1)(c1ccccc1)c1ccccc1 | 2.47% [at 42.5 µM] (inactive)
CCCCOC(=O)CCC(C)=O | -5.17% (inactive)
CCCCN1C=CN(C)C1 | 5.24% [at 19 µM] (inactive)
O=C1c2ccccc2C(=O)c2cc(O)ccc21 | 14.1% (inactive)
CCCCOCCOC(=O)CCCCCCCCC(=O)OCCOCCCC | -2.36% (inactive)
CCCn1cc[n+](C)c1C | 0.0097% (inactive)
CCCc1nn(C)c2c(=O)[nH]c(-c3cc(S(=O)(=O)N4CCN(C)CC4)ccc3OCC)nc12 | 3.2% [at 42.5 µM] (inactive)
COc1cc(C)nc(-n2nc(C)cc2OC)n1 | 2.01% [at 42.5 µM] (inactive)
CC(=O)C1CCCCC1=O (stereo not given) | 3.27% (inactive)
O=S(=O)(O)c1cccc(S(=O)(=O)O)c1 | 2.02% (inactive)
CCOC(=O)COC(=O)c1ccccc1C(=O)OCC | 1.27% (inactive)

SMILES | activity change, negative = cytotoxicity
CN(C)C(=O)Oc1cccc([N+](C)(C)C)c1 | -3.2% [at 42.5 µM] (inactive)
Nc1ccncc1N | 2.49% [at 42.5 µM] (inactive)
C[N+]1(C)[C@@H]2CC(OC(=O)[C@H](CO)c3ccccc3)C[C@H]1[C@@H]1O[C@@H]12 (stereo not given in full) | 0.228% [at 42.5 µM] (inactive)
CC(C)C[C@@H](N)C(=O)O | -1.99% [at 19 µM] (inactive)
CC(C)(C#N)Nc1nc(Cl)nc(NC2CC2)n1 | 6.81% (inactive)
CCCCCCC1CCC(=O)O1 (stereo not given) | -0.522% (inactive)
CCC1C(=O)OCC1Cc1cncn1C (stereo not given) | 0.309% [at 42.5 µM] (inactive)
CCNC(=O)[C@@H]1CCCN1C(=O)[C@H](CCCN=C(N)N)NC(=O)[C@H](CC(C)C)NC(=O)CNC(=O)[C@H](Cc1ccc(O)cc1)NC(=O)[C@H](CO)NC(=O)[C@H](Cc1c[nH]c2ccccc12)NC(=O)[C@H](Cc1cnc[nH]1)NC(=O)[C@@H]1CCC(=O)N1 ([pGlu]HWSYGLRP-NHEt) | -0.251% [at 42.5 µM] (inactive)
Cc1ccnc(NS(=O)(=O)c2ccc(N)cc2)n1 | 1.45% [at 42.5 µM] (inactive)
CC(C)C(=O)OC(=O)C(C)C | 1.56% (inactive)
C=CCCC(=O)O | -6.9% (inactive)
CN(C)C(=O)Oc1ccc[n+](C)c1 | 0.101% [at 42.5 µM] (inactive)
c1ccc2sc(SN3CCOCC3)nc2c1 | -0.338% [at 42.5 µM] (inactive)
CCCCCC(C)N (stereo not given) | 2.62% [at 42.5 µM] (inactive)
COc1cc(C(=O)OC(COCCC(C)C)CN2CCOCC2)cc(OC)c1OC (stereo not given) | -3.24% [at 42.5 µM] (inactive)
CCN[C@H]1C[C@H](C)S(=O)(=O)c2sc(S(N)(=O)=O)cc21 | -0.898% [at 42.5 µM] (inactive)
CCCCCCCCCCOc1cc2c(=O)c(C(=O)OCC)c[nH]c2cc1OCC | 9.44% [at 8.39 µM] (inactive)
OCCCCCO | -1.93% (inactive)
CC(C)CCCO | -1.66% (inactive)
CCOC(=O)OC(C)OC1=C(C(=O)Nc2ccccn2)N(C)S(=O)(=O)c2ccccc21 (stereo not given) | 0.125% [at 42.5 µM] (inactive)
